Measurements reported in PubChem BioAssay AID652257 (The Scripps Research Institute Molecular Screening Center, 2013).
In all, about 370,000 compounds went through this assay and about 4,800 (1.3%) were called active. Many of the other results were omitted from the sample, so actives are more common in it than they were. Unmarked numbers belong to inactive results.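 How the source made its calls: active means inhibition above about 21% made by adding two undisclosed values (limit read from the data); inactive means the rest.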

Target: Protein arginine N-methyltransferase 1 (Homo sapiens) (UniProt Q99873)
Sequence (Q99873 whole entry, looked up): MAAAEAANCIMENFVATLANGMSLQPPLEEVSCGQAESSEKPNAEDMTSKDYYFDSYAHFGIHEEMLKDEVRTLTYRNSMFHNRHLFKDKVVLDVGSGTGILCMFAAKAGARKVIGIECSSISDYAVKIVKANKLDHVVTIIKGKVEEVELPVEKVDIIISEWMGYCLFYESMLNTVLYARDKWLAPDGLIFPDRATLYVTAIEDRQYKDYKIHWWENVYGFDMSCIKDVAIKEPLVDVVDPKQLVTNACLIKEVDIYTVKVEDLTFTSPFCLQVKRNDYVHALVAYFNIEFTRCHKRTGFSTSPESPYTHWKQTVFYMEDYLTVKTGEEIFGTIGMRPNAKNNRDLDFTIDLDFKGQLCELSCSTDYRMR
Assay: PRMT1 methyltransferase inhibitors, primary screen, biochemical, fluorescence polarization (AID 652257)
Conditions: recombinant PRMT1, activity-based probe fluorescence polarization; at 2.79 µM; hits give high values

| SMILES | inhibition |
| --- | --- |
| N/C(=N\OC(=O)CCc1ccccc1)c1cccnc1 | 0.81% |
| O=C1CC[C@@H](COc2ccc3[nH]cc(-c4ccccc4)c3c2-c2ccccc2)N1 | -0.73% |
| Cc1ccc(NC(=O)Cc2cccc(F)c2)c(S(=O)(=O)N2CCOCC2)c1 | 0.91% |
| Cc1cc(C)cc(C(=O)NC2C(=O)N3C(C(=O)O)=C(CSc4nnc(C)s4)CSC23)c1 (stereo not drawn) | 39.9% (active) |
| CCOC(=O)N1CCN(C(c2ccnc3ccccc23)c2nnnn2-c2c(C)cccc2C)CC1 (stereo not drawn) | -3.34% |
| CCOC(=O)N1CCN(C(=O)C[C@H]2C[C@@]3(C(=O)OC)C(=C[C@H](C(C)(C)C)O[C@@H]3C)N(Cc3ccc(Cl)cc3Cl)C2=O)CC1 | 1.72% |
| CC1Cn2c(nnc2-c2cccs2)S1 (stereo not drawn) | 5.98% |
| Cc1nn(-c2ncccn2)c2c1C(=O)CC(C)(C)C2Br (stereo not drawn) | -1.26% |
| CN(CC(=O)Nc1ccc(C(N)=O)cc1)S(=O)(=O)c1ccc2c(c1)OCCO2 | -3.91% |
| CCc1cccc2c3c([nH]c12)C(CC)(CC(=O)O)OCC3 (stereo not drawn) | 1.16% |
| O=C(O)c1cc(S(=O)(=O)N2CCCCCC2)c(Cl)cc1Cl | -2.22% |
| Cc1cccc(NC(=O)c2cc3c(C)nn(-c4ccccc4)c3s2)c1 | -4.86% |
| Brc1ccc(/C=N/N2CCN(C3c4ccccc4-c4ccccc43)CC2)s1 | -0.5% |
| Cc1cccc2cc3c(N)c(C(=O)N4CCCc5ccccc54)sc3nc12 | 38% (active) |
| S=c1[nH]nc(CSCc2ccc(Cl)cc2Cl)n1-c1ccccc1 | 21.5% (active) |
| CCCNC(=O)C1(C)CCCN(C(=O)c2oc3ccccc3c2C)C1 (stereo not drawn) | -2.54% |
| CNC(=S)NNC(=O)c1oc2nc(-c3ccccc3)cc(-c3ccco3)c2c1N | 21.9% (active) |
| COc1cc2c(=O)n(C)c3ccccc3c2cc1OC | 0.5% |
| CSc1cccc(NC(=O)CN2C(=O)COc3ccc(S(=O)(=O)N4CCOCC4)cc32)c1 | -1.34% |
| CC1CCN(C(=S)c2ccc(-c3ccc(Cl)cc3Cl)o2)CC1 | 31.8% (active) |
| COC(=O)C1CN(CC(C)C)CCS(=O)(=O)N1Cc1ccc(C)cc1 (stereo not drawn) | 6.76% |
| N#CC1=C(N)Oc2c(sc3ccccc23)C1c1ccco1 (stereo not drawn) | 26.8% (active) |

| SMILES | inhibition |
| --- | --- |
| O=C(Nc1ccccc1)c1nnsc1S(=O)(=O)c1ccc(Cl)cc1 | 89.9% (active) |
| CCOc1cnc(C(=O)NNC(=O)c2ccccc2Br)o1 | 0.46% |
| O=C(O)CCN1C(=O)CC2(CCCCC2)C1=O | 0.48% |
| CC1CCN(C(=O)C2CCN(S(=O)(=O)N3CCC4(CC3)OCCO4)CC2)CC1 | -2.98% |
| COc1ccc(C)cc1NC(=O)CSc1nc(SC)ns1 | 16% |
| CN(C)C(=S)N=c1ssc(=S)n1Cc1ccco1 | 27% (active) |
| COC(=O)[C@]12C[C@H](CC(=O)NCC34CC5CC(CC(C5)C3)C4)C(=O)N(Cc3ccc(Cl)cc3Cl)C1=C[C@H](COCc1ccccc1)O[C@@H]2C | 2.58% |
| O=C1CC[C@@]23CCCN2C(=O)CCC[C@H]3[C@H]1Cc1ccccc1 | 2.04% |
| C=CCN1[C@@H](Cc2ccccc2)COc2cccc(N3CCSCC3)c2S1(=O)=O | 2.18% |
| COc1ccc(OC)c(C(O)c2nc3ccccc3n2C)c1 (stereo not drawn) | 5.63% |
| Cc1ccc(C(c2sc3nc(C)nn3c2O)N2CCN(c3ccccc3)CC2)cc1 (stereo not drawn) | -1.11% |
| O=C(Nc1cccc(C(=O)NC2CC2)c1)c1ccc(F)c(S(=O)(=O)N2CCOCC2)c1 | 1.48% |
| CC12CCC(C(=O)N(CCC#N)CCC#N)(CC1=O)C2(C)C (stereo not drawn) | -1.4% |
| CCOc1ccc(-c2n[nH]c(=S)n2/N=C/c2cc3c(cc2[N+](=O)[O-])OCO3)cc1 | -0.65% |
| CN1C(=O)c2cccc3c(N)ccc(c23)C1=O | 183% (active) |
| COC(=O)[C@@]1(Sc2ccc(C)cc2)CC(=O)N(c2cccc(SC)c2)[C@@H]1c1ccccc1 | 4.3% |
| O=C(Nc1ccc(Cl)cc1)Nc1ccc(Oc2cccnc2)nc1 | 1.37% |
| CC(=O)NC(CC(=O)O)c1ccc(F)cc1 (stereo not drawn) | 0.13% |
| O=C(NCc1ccco1)/C(=C/c1ccco1)NC(=O)c1ccccc1 | 7.1% |
| CC(C)OC(=O)c1cc(NC(=O)C2C3CCC(O3)C2C(=O)O)cc(C(=O)OC(C)C)c1 (stereo not drawn) | -2.71% |
| Cc1ccc(C(NC(=O)N2CCCC2)C(Cl)(Cl)Cl)cc1F (stereo not drawn) | -0.94% |
| O=S(=O)(c1ccccc1)N1CCC(c2nc3ccccc3o2)CC1 | -3.15% |

| SMILES | inhibition |
| --- | --- |
| O=c1[nH]c2c(c(=O)n1-c1ccccc1)CCO2 | 3.18% |
| COc1cccc(N2C(=O)CC(N3CCN(S(=O)(=O)c4ccccc4)CC3)C2=O)c1 (stereo not drawn) | 4.31% |
| CC(=O)NCCc1ccc(S(=O)(=O)N(C)C2CCS(=O)(=O)C2)cc1 (stereo not drawn) | -0.5% |
| NS(=O)(=O)c1ccc(NC(=O)COC(=O)c2c3c(nc4ccccc24)/C(=C\c2ccc4c(c2)OCO4)CCC3)cc1 | 139% (active) |
| CCc1ccc(NC2Nc3cc(C)nn3S2)cc1 (stereo not drawn) | 30.6% (active) |
| CCOC(=O)[C@]12CCCC=C1N(Cc1ccc(OC)cc1)C(=O)[C@@H]2CC(=O)N1CCOCC1 | -1.02% |
| COc1ccc(C(=O)N2CCN(c3ccc(C(C)=O)cc3F)CC2)cc1S(=O)(=O)NC1CC1 | 2.01% |
| COc1ccc(OCCCC(=O)Nc2nnc(C3CCCO3)s2)cc1 (stereo not drawn) | 2.04% |
| CC(=O)N(C1=C(Cl)C(=O)c2ccccc2C1=O)c1ccc(C(=O)O)cc1 | 87.5% (active) |
| O=C(COC(=O)c1c(Cl)cccc1Cl)Nc1cccc(S(=O)(=O)NC2=NCCCCC2)c1 | -1.88% |
| O=C(NCc1ccc(F)cc1F)[C@@H]1CCCN1C(=O)[C@@H]1CCCN1C(=O)c1cccc(Cl)c1 | -3.37% |
| COC(=O)[C@H](C(C)C)N1CCc2nnn(Cc3ccc(C)cc3)c2-c2ccccc2S1(=O)=O | 0.49% |
| CCOc1ccc(N(CC(=O)Nc2c(C)n(C)n(-c3ccccc3)c2=O)S(=O)(=O)c2ccc(Cl)s2)cc1 | -5.48% |
| Cc1cc(C)n2ncc(C(=O)Nc3ccc4c(c3)OCCO4)c2n1 | -2.31% |
| COc1ccc(S(=O)(=O)N(C)C[C@@H]2Oc3ccc(NS(=O)(=O)c4cn(C)cn4)cc3C(=O)N([C@@H](C)CO)C[C@@H]2C)cc1 | 0.38% |
| Cc1ccc(CNC(=O)CCS(=O)(=O)c2ccc3c(c2)CC(C)N3C(=O)C2CC2)o1 (stereo not drawn) | 35.6% (active) |
| c1ccc(C2CNCc3c2ccc2ccccc32)cc1 (stereo not drawn) | 2.21% |
| N#CCC[C@H]1CC[C@]2(CCCN(Cc3ccc(Cl)cc3)C2)O1 | 1.93% |
| CCOc1ccc(C(=O)CCC(=O)Nc2ccncc2)cc1 | -2.2% |
| COC(=O)[C@]12C[C@H](CC(=O)N3CCOCC3)C(=O)N(Cc3ccc(Cl)cc3Cl)C1=C[C@H](C(C)C)O[C@@H]2C1CC1 | 3.55% |
| Cc1cc2c(c(=O)n1Cc1ccco1)C(c1ccccc1)C(C#N)=C(N)O2 (stereo not drawn) | 36.6% (active) |
| COc1ccc(N(C)C(=O)C2CCN(S(=O)(=O)c3cccc4nsnc34)CC2)cc1 | -1.3% |

| SMILES | inhibition |
| --- | --- |
| O=C(NC1=CC(=O)c2ccccc2C1=O)c1ccccc1 | 36.9% (active) |
| COc1ccc(-n2c(COc3ccc(C)cc3)nnc2SCC(=O)Nc2ccc(Oc3ccccc3)cc2)cc1 | -3.87% |
| CCn1c2ccccc2c2cc(NC(=O)CSc3nnc(-c4ccccc4)n3-c3ccc(C)cc3)ccc21 | -1.61% |
| O=c1ccc2c(-c3ccccc3S(=O)(=O)O)c3ccc(O)c(O)c3oc-2c1O | 66.9% (active) |
| O=C(O)CCn1c(O)c(C=C2N=c3ccccc3=N2)sc1=S | 29.5% (active) |
| O=C(COC(=O)c1ccccc1C(=O)N1CCN(c2ccccc2)CC1)NCc1ccccc1 | 12.8% |
| CN=C1SC(C(=O)O)CC(=O)N1C (stereo not drawn) | 0.87% |
| C=CCn1c(N)cc(=O)nc1SCC(=O)Nc1cccc2ccccc12 | -1.49% |
| O=C(CSc1nc2ccccc2n1Cc1ccccc1)NNC(=S)Nc1ccccc1 | 1.31% |
| O=c1c2ccccc2c(-c2ccc(Br)cc2)nn1Cc1ccccc1 | 3.02% |
| CN(C)CC(=O)N[C@@H]1C[C@@H]2O[C@H](CO)CC[C@@H]2O[C@@H]1CCc1ccc(C#Cc2ccccc2)cc1 | -0.26% |
| O=C(N/N=C/C=C/c1ccco1)c1cccs1 | 17.1% |
| Cc1cc2nc(-c3ccco3)c(Cc3cccc(F)c3)n2c(C)c1Br | 36.5% (active) |
| CC1=CC(C)(C)NC(=S)N1c1ccccc1 | 3.18% |
| COC(=O)/C=C\C(=O)Nc1cccc([N+](=O)[O-])c1 | 91.7% (active) |
| CCOC(=O)c1ccc(NC(=S)N2CCN(c3ccccn3)CC2)cc1 | -2.24% |
| CNc1cncc(-c2ccc(NS(C)(=O)=O)cc2)n1 | 4.53% |
| CCCCC(=O)N[C@@H]1CC[C@@]23CCCN2C(=O)CCC[C@H]3[C@H]1C | -1.5% |
| COc1ccc(CSc2nnc(-c3cccc(C)c3)n2C)cc1 | 8.96% |
| COC(=O)[C@]12C[C@H](CC(=O)NCc3ccccc3)C(=O)N(Cc3ccccc3)C1=C[C@H](COCc1ccccc1)O[C@@H]2C | 1.65% |
| CCN1CCN(C(=O)N[C@@H](C(=O)N[C@@H]2C(=O)N3C(C(=O)O)=C(CSc4nnnn4C)CS[C@H]23)c2ccc(O)cc2)C(=O)C1=O | 28.5% (active) |
| CCC(=C/c1sc2ccc3ccccc3c2[n+]1C)/C=C1\Sc2ccc3ccccc3c2N1C | 75.6% (active) |
